“And” between values parts separate entries of the source, which are not always exact repeats. Identical values can stand only once. Results filed as inconclusive are left out. The source made the active and inactive calls. Unless noted, the call rests on the fitted dose curve; in most records, active means well fitted curve in the direction sought with a large enough effect; inconclusive means small, poorly fitted or top-dose-only effect, or another doubt; inactive means no such curve, though single readings can be large; an effect the other way counts as inactive or inconclusive.
Experiments:
[1] = target: Peroxisome proliferator-activated receptor alpha (Homo sapiens) (UniProt Q07869); experiment: qHTS assay for small molecule agonists of the peroxisome proliferator-activated receptor alpha (PPARalpha) signaling pathway (AID 651778); conditions: PathHunter PPARalpha complementation, chemiluminescence, 6 h; max response: stronger effect = higher value; further: % of control where 0% means no effect
Summary of the method: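 Chemiluminescence from complemented enzyme reported PPARalpha activation in cells after 6 hr of compound treatment at 37 C. The detection reagent was incubated for 60 min at room temperature, and compounds were scored as agonists.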

[2] = qHTS assay for small molecule agonists of the antioxidant response element (ARE) signaling pathway measured by Nrf2-dependant transcriptional activity (AID 720636; active means well fitted curve in the direction sought with a large enough effect in the repeat runs; an effect the other way counts as inactive or inconclusive; further: % of control where 0% means no effect)
Summary of the method: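 Quantitative HTS format in HepG2 cells stably expressing an ARE-luciferase reporter; 16 hr compound treatment at 37 C, luciferase signal detected with ONE-Glo.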

[3] = qHTS assay for small molecule agonists of the antioxidant response element (ARE) signaling pathway measured by Nrf2-dependant transcriptional activity - cell viability counter screen (AID 720653; active means well fitted curve in the direction sought with a large enough effect in the repeat runs; an effect the other way counts as inactive or inconclusive; further: on the % scale 0 is the no-effect control and ±100 the full control effect); conditions: ARE-bla HepG2 viability, CellTiter-Glo ATP luminescence, 16 h; max response: stronger effect = lower value
Summary of the method: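 Cytotoxicity counter screen: intracellular ATP quantified by CellTiter-Glo luminescence in the same ARE-bla HepG2 plates, after 16 h compound exposure and a 2 h beta-lactamase substrate step.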

[4] = qHTS Assay for Identifying Gametocytocidal Compounds (AID 743244);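 further: on the % scale 0 is the no-effect control and ±100 the full control effect; actives lower the fluorescent signal which means gametocytes are killed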; conditions: P. falciparum 3D7 stage III-V gametocytes, alamarBlue, 72 h; max response: stronger effect = lower value
Summary of the method: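 A resazurin-based viability read-out was applied to mature P. falciparum gametocytes: 72 h compound treatment, then 24 h dye incubation, with falling fluorescence signalling gametocytocidal effect.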

[5] = qHTS assay for cell viability of HEK293 cells (AID 743288); conditions: ATP luminescence (CellTiter-Glo), 18 h; max response: stronger effect = lower value; further: on the % scale 0 is the no-effect control and ±100 the full control effect; nearly all actives have a fitted effect of over 50% in size
Summary of the method: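 HEK293 parental, 2,000 cells/well; ≥5 h pre-incubation 37 C; pintool compound addition; 18 h, 37 C; CellTiter-Glo 30 min RT; luminescence read.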

[6] = qHTS assay for cell viability of the p53RE-bla HCT-116 cell line (AID 743292); further: on the % scale 0 is the no-effect control and ±100 the full control effect; nearly all actives have a fitted effect of over 55% in size
Summary of the method: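 Viability of compound-treated p53RE-bla HCT-116 cells is taken from ATP-dependent luciferase luminescence. Treatment lasts 16 h at 37 C after a 5 h settling period; detection follows 30 min at room temperature.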

[7] = target: Tyrosine-protein kinase Yes (Homo sapiens) (UniProt P07947); experiment: qHTS for small molecule inhibitors of Yes1 kinase: Primary Screen (AID 686947);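 further: plate controls were DMSO with enzyme for no effect and no-enzyme DMSO wells for full effect; nearly all actives have a fitted effect of over 60% in size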
Summary of the method: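 ADP-Glo luminescence readout; final 4 nM Yes1, 0.1 mM ATP, 0.3 mg/mL poly(E4Y), Tris pH 7.5, MgCl2, DTT, Brij-35. 20 min compound preincubation, 60 min reaction at RT. Normalized to DMSO wells with and without enzyme.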

[8] = qHTS for small molecule inhibitors of Yes1 kinase: Counter Assay (AID 686950);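 further: no kinase present so only ADP-Glo detection of a fixed ADP amount is tested; luminescence from ADP-Glo reporting ADP in a fixed ATP and ADP mixture; 0% = DMSO wells with ATP plus ADP and -100% = ATP-only wells without ADP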
Summary of the method: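 Luminescence read-out from ADP-Glo quantifies a fixed ADP amount (0.02 mM ADP with 0.08 mM ATP) after 60 min at room temperature; signal is normalized between DMSO wells with ATP/ADP and with 0.1 mM ATP alone.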

[9] = qHTS profiling for inhibitors of Plasmodium falciparum (3D7) proliferation (AID 743322);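 further: infected erythrocytes exposed to compound for 72 h before lysis; 100% = DMSO vehicle wells and 0% = 0.29 µM artemisinin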; conditions: P. falciparum 3D7 proliferation; at 28.7 µM (top of the series) unless noted
Summary of the method: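 Erythrocytes infected with P. falciparum (0.3% parasitemia, 2.5% hematocrit) incubated with compounds 72 h at 37 C, 5% CO2. Lysis with saponin/Triton buffer containing SYBR Green I, overnight at room temperature in the dark; DNA fluorescence (485/535 nm) normalised to 0.29 uM artemisinin and DMSO.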

[10] = qHTS profiling for inhibitors of Plasmodium falciparum (DD2) proliferation (AID 743323; call rule not given here); conditions: lower = more inhibition; at 28.7 µM (top of the series) unless noted
Summary of the method: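 SYBR Green fluorescence (ex 485, em 535 nm) of lysed cultures gives parasite DNA content; wells normalized to artemisinin (0.29 uM) and DMSO controls. Infected red cells: 0.3% parasitemia, 2.5% hematocrit, 72 h, 37 C.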

[11] = target: Arylsulfatase A (Homo sapiens) (UniProt P15289); experiment: qHTS screen for enhancers of Arylsulfatase A (ASA1): LOPAC Validation Assay (AID 720538); conditions: outcome: dose series up to 57.5 µM
Summary of the method: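 MLD patient fibroblasts (SV40, ASA-I179S), 1536-well; adhere 6 hrs; cpd 48h, 37 degree C, 5% CO2; pNCS 0.5mM final in lysis buffer, 14h RT; stop 1N NaOH final; fluor. Ex525/Em598.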

[12] = qHTS for compounds that reverse cellular toxicity of Amyloid beta (A-beta) peptide in yeast: LOPAC Validation Assay (AID 720559);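 further: plate controls were DMSO for no effect and equimolar ferric chloride plus clioquinol rescue for full effect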
Summary of the method: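 Medium dispensed, compounds pinned, A-beta yeast suspension added; plates held at 30 C for 48 hr; absorbance measured at 600 nm to gauge growth; values scaled between DMSO and FeCl3/clioquinol (equimolar) controls.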

[13] = qHTS for Activators of Parkin Expression: LOPAC Validation Assay (NLuc Reporter) (AID 720572)
Summary of the method: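 Parkin promoter-driven FLuc/NLuc neuronal reporter cells; 24 h plating, 7-pt dose response, 24 h at 37 C/5% CO2; FLuc then NanoLuc reagent, 10 min each, luminescence; DMSO/positive control normalized.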

[14] = qHTS for Activators of Parkin Expression: LOPAC Validation Assay (FLuc Reporter) (AID 720573)
Summary of the method: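 Cells seeded, 24 h; compounds pinned, 7-pt dose response; 24 h at 37 C/5% CO2; volume reduced; FLuc reagent 10 min RT; luminescence read. Normalization: DMSO = 0, positive control = 100%.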

[15] = target: T1, Hexokinase-4 (Homo sapiens) + Glucokinase regulatory protein (Homo sapiens) (UniProt P35557+Q14397); experiment: qHTS assay for inhibitors of recombinant human GCK-GKRP interaction: Diaphorase-coupled assay (AID 743205)
Summary of the method: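 25 mM Hepes pH 7.6, 5 mM glucose, 0.4 mM ATP, 4 U/ml G6PDH; 10 nM each GST-GCK/FLAG-GKRP. Kinetic fluorescence read, 1/min × 30 min. Normalized: DMSO ± enzyme = max/min.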

[16] = target: T1, Hexokinase-4 (Homo sapiens) + Glucokinase regulatory protein (Homo sapiens); experiment: qHTS assay for inhibitors of recombinant human GCK-GKRP interaction: ADP-Glo assay (AID 743206);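 further: plate controls were DMSO plus enzyme for no effect and no enzyme for full effect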
Summary of the method: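 GST-GCK and FLAG-GKRP (15 nM each in the dispensed mix, with 2 uM S6P) react with 0.4 mM ATP and 5 mM glucose (final) in Hepes pH 7.6 for 60 min at room temperature. ADP is measured by ADP-Glo luminescence.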

[17] = target: T1, Hexokinase-4 (Homo sapiens) + Glucokinase regulatory protein (Homo sapiens); experiment: qHTS assay for inhibitors of recombinant human GCK-GKRP interaction: HTRF assay (AID 743207);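 further: 0% = DMSO with GCK present and -100% = DMSO wells lacking GCK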
Summary of the method: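 5 nM GST-GCK + 5 nM FLAG-GKRP + 2 uM S6P, pH 7.1 buffer (25 mM Hepes, 2 mM MgCl2, 25 mM KCl, 1 mM DTT, Tween/BSA); pin-transferred cpd; anti-FLAG XL665/anti-GST K; 60 min RT; HTRF.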

Chain of Arylsulfatase A (Homo sapiens) (P15289 whole entry, looked up): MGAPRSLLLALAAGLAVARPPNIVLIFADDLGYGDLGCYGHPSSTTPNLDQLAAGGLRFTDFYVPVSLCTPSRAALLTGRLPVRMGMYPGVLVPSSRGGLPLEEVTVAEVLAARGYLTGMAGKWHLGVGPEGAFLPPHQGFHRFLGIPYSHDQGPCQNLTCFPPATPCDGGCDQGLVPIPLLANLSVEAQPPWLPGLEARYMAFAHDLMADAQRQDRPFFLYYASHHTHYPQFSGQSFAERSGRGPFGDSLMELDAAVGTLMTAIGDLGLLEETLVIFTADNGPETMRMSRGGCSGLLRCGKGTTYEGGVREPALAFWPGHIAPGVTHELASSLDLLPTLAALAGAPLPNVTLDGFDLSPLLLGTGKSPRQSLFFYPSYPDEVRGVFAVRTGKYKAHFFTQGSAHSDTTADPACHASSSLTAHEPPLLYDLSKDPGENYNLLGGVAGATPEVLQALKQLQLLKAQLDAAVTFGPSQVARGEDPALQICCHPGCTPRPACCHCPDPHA
T1 sequence (P35557 whole entry, looked up): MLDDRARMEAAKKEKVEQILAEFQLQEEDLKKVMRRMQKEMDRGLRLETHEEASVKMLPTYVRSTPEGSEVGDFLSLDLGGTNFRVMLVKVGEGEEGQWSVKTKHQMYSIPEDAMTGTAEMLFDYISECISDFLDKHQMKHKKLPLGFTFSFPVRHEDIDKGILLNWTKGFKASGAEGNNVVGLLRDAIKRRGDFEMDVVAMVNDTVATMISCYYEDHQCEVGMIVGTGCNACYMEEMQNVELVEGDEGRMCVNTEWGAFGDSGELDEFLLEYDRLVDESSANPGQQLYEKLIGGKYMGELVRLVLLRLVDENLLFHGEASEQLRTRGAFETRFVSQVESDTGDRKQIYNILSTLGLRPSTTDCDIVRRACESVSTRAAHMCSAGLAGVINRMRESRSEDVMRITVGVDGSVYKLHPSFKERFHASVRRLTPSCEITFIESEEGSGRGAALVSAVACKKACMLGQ
T1 sequence (Q14397 whole entry, looked up): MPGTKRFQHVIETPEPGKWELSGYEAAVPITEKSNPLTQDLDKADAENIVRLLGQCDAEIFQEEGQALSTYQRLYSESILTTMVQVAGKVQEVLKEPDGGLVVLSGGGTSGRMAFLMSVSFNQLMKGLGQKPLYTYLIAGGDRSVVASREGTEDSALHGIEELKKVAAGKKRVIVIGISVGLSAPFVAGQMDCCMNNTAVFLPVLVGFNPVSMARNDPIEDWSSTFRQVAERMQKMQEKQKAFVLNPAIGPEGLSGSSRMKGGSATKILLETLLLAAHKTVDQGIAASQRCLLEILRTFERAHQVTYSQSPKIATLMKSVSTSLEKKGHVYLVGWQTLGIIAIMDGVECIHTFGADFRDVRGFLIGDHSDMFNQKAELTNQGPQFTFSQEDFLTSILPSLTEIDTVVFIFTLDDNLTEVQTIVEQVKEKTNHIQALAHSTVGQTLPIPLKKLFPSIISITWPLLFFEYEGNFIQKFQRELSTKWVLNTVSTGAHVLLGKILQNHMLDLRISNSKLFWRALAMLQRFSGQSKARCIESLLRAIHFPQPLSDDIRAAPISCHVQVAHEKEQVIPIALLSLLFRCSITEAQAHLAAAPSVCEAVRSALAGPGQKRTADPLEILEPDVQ
Chain of Tyrosine-protein kinase Yes (Homo sapiens) (P07947 whole entry, looked up): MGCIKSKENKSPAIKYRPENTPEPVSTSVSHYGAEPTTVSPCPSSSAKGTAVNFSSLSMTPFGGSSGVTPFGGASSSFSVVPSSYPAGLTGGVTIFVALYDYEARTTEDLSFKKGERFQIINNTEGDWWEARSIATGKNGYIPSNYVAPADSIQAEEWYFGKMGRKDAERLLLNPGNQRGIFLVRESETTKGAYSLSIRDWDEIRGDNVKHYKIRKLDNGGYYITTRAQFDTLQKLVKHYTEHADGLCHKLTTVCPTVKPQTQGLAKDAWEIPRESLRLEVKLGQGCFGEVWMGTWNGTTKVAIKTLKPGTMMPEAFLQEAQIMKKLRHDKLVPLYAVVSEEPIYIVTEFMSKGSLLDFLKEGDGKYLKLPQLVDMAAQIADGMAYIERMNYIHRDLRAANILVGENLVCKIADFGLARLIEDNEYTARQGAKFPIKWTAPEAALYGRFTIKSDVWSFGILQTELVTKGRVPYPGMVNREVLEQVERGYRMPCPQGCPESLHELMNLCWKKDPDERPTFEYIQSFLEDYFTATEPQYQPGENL
Chain of Peroxisome proliferator-activated receptor alpha (Homo sapiens) (Q07869 whole entry, looked up): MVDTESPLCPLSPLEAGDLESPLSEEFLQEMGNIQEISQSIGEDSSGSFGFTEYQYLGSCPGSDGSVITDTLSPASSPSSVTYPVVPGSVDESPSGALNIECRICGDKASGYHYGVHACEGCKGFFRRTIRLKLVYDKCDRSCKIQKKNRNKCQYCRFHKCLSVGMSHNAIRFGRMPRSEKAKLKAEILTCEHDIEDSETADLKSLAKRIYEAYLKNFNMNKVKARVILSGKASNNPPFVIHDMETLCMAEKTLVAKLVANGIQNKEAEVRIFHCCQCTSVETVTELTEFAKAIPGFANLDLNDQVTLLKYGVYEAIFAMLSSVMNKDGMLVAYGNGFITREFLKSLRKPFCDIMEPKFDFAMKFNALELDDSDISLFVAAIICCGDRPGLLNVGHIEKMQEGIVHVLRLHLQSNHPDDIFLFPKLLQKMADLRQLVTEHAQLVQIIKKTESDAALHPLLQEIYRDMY

O=[N+]([O-])/N=C1\NCCN1Cc1ccc(Cl)nc1
inactive: max response [1] -0.352% | Potency [2] | max response [3] 8.85% | max response [4] 3.56% and 4.82% | max response [5] -6.64% | Potency [6]

Cc1c(C(=O)Nc2cccc(C(F)(F)F)c2)cc(-c2ccccc2)n1CCCN1CCOCC1
inactive: Potency [7] | outcome [8] | max response [4] 12.4%
17.4%: activity, percent of control [10]
8.32%: remaining parasite growth % (stronger effect = lower value) [9]

CNCCc1c[nH]c2ccc(O)cc12
inactive: outcome [11] | outcome [12] | outcome [13] | outcome [14] | outcome [15] | outcome [16] | outcome [17]

Cc1ccccc1-n1c(Cn2cnc3c(N)ncnc32)nc2cccc(C)c2c1=O
37.6%: activity, percent of control [10]
43.1%: remaining parasite growth % (stronger effect = lower value) [9]
inactive: Potency [7] | outcome [8] | max response [4] 15.4%

COC(=O)[C@@H](N)CCCN=C(N)N[N+](=O)[O-]
inactive: outcome [11] | outcome [12] | outcome [13] | outcome [14] | outcome [15] | outcome [16] | outcome [17] | max response [4] 6.28%

S=C(NC1CCCCC1)N1CCC(c2cnc[nH]2)CC1
inactive: outcome [11] | outcome [12] | outcome [13] | outcome [14] | outcome [15] | outcome [16] | outcome [17] | max response [4] 16.5%

CC1=NN=C(c2ccc(N)cc2)c2cc3c(cc2C1)OCO3
inactive: outcome [11] | outcome [12] | outcome [13] | outcome [14] | outcome [15] | outcome [16] | outcome [17] | max response [4] 7.34%

Cc1nccc2c1[nH]c1ccccc12
inactive: outcome [11] | outcome [12] | outcome [13] | outcome [14] | outcome [15] | outcome [16] | outcome [17] | max response [4] 22.2%

O=C(Cc1ccc(Cl)c(Cl)c1)N1CCCCC1CN1CCCC1 (configuration not stated)
inactive: outcome [11] | outcome [12] | outcome [13] | outcome [14] | outcome [15] | outcome [16] | outcome [17] | max response [4] 17.1%

CN[C@@H]1C[C@@H](c2ccc(Cl)c(Cl)c2)c2ccccc21
inactive: outcome [12] | outcome [13] | outcome [14] | outcome [15] | outcome [16] | outcome [17]

Cn1cnc(CCN)c1
inactive: outcome [11] | outcome [12] | outcome [13] | outcome [14] | outcome [15] | outcome [16] | outcome [17] | max response [4] 33.2%

CC(C)NC(C)Cc1ccc(I)cc1 (configuration not stated)
inactive: outcome [11] inactive; inhibitor; fitted 0.3013 uM | outcome [12] | outcome [13] | outcome [14] | outcome [15] | outcome [16] | outcome [17] | max response [4] 8.77%

O=C(O)CC[N+](=O)[O-]
inactive: outcome [11] | outcome [12] | outcome [13] | outcome [14] | outcome [15] | outcome [16] | outcome [17] | max response [4] 13%

CCCN(CCC)C1CCc2ccc(O)cc2C1 (configuration not stated)
inactive: outcome [11] inactive; inhibitor; fitted 0.0338 uM | outcome [12] | outcome [13] | outcome [14] | outcome [15] | outcome [16] | outcome [17] | max response [4] 6.52%

C[C@]12N[C@H](Cc3ccccc31)c1ccccc12
inactive: outcome [11] | outcome [15] | outcome [16] | outcome [17] | max response [4] -6.68% and -2.83% and -7.09%

NC1CCc2cc(O)c(O)cc2C1 (configuration not stated)
inactive: outcome [11] | outcome [12] | outcome [13] | outcome [14] | outcome [15] | outcome [16] | outcome [17] | max response [4] 20.3%

NCCc1c[nH]c2ccc(O)cc12
inactive: outcome [11] inactive; inhibitor; fitted 4.2562 uM | outcome [12] | outcome [13] | outcome [14] | outcome [15] | outcome [16] | outcome [17] | max response [4] 9.61%

NC(CCP(=O)(O)O)C(=O)O (configuration not stated)
inactive: outcome [11] | outcome [12] | outcome [13] | outcome [14] | outcome [15] | outcome [16] | outcome [17] | max response [4] 12.6%

CC[C@@]1(O)C(=O)OCc2c1cc1n(c2=O)Cc2cc3ccccc3nc2-1
inactive: outcome [11] | outcome [12] | outcome [13] | outcome [14] | outcome [15] | outcome [16] | outcome [17] | max response [4] -1.6%

CC[C@@H](C(N)=O)N1CCCC1=O
inactive: outcome [11] | outcome [12] | outcome [13] | outcome [14] | outcome [15] | outcome [16] | outcome [17] | max response [4] 27.6%

O=C(O)[C@@H]1CCN1
inactive: outcome [11] | outcome [12] | outcome [13] | outcome [14] | outcome [15] | outcome [16] | outcome [17] | max response [4] 23.1%

NC(CP(=O)(O)O)C(=O)O (configuration not stated)
inactive: outcome [11] | outcome [12] | outcome [13] | outcome [14] | outcome [15] | outcome [16] | outcome [17] | max response [4] 4%
